Results on 40 compounds are retold here after PubChem BioAssay (NCI).

This is part of a sample that, as a whole, favours compounds with a hit. Of some 83,000 tested, about 20% had one in any assay.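 The endpoint reported here, percent growth, reads 100 for growth as untreated, 0 for no net growth and -100 for all cells dead.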 Values without a mark were called inactive. Active and inactive are the calls of the source. Rule for the calls: active = growth percent below 10; inactive = the rest.

For one test, the system named is A498 renal. The experiment in a line: NCI-60 one-dose screen, 48 h (100 = growth as untreated, 0 = no growth, -100 = all killed). The following applies: 10 µM unless noted.
For the compound `COc1cccc(CNc2c3ccccc3nc3ccccc23)c1`, the growth was 3.65% (active).

With `NC1(CO)COC(c2ccccc2)OC1` (stereo unspecified), the growth is 107%.

`CO[C@H](C(=O)[C@@H](O)[C@@H](C)O)[C@@H]1Cc2cc3cc(O[C@H]4C[C@@H](O[C@H]5C[C@@H](O)[C@H](O)C(C)O5)[C@H](O)C(C)(O)O4)cc(O)c3c(O)c2C(=O)[C@H]1O[C@H]1C[C@@H](O[C@H]2C[C@@H](O[C@H]3C[C@@H](OC)[C@H](O)C(C)O3)[C@@H](O)C(C)O2)[C@H](O)C(C)O1` (stereo partly specified): the growth is -30.9% (active).

As to `N#Cc1c(-c2ccccc2)nc(SCC(O)CN2CCOCC2)nc1N1CCOCC1` (stereo unspecified), the growth is -3.34% (active).

Regarding `COc1cc(-c2nc3cc(Cl)c(Cl)cc3[nH]2)ccc1OCC(=O)N=Nc1c(O)[nH]c2ccc(Cl)cc12`, the growth is 20.1%.

`CNC(=O)c1ccccc1Nc1nc(Nc2cc(OC)c(OC)c(OC)c2)ncc1Br`: the growth was -88.4% (active).

Turning to `C=C(C)[C@@H]1CC[C@]2(C(N)=O)CC[C@]3(C)[C@H](CC[C@@H]4[C@@]5(C)CC[C@H](OCCC#N)C(C)(C)[C@@H]5CC[C@]43C)[C@@H]12`, the growth is 116%.

`N#C/C(=C\C=C\c1ccc(-c2cc(Cl)ccc2Cl)o1)c1nc2ccccc2s1`: the growth is 126%.

With `COc1ccc(/C=C/C(c2cc(OC)c(OC)c(OC)c2)n2ccnc2)cc1O` (stereo unspecified), the growth was 67.5%.

In the case of `Cc1ccc2nc(/C(C#N)=C(/CCCO)NC(Cc3ccccc3)C(=O)OCc3ccccc3)[nH]c(=O)c2c1` (stereo unspecified), the growth is 210%.

Turning to `N#C/C(=C\c1ccc(-c2cccc(C(F)(F)F)c2)o1)c1ccccc1`, the growth is 102%.

As to `O=C(NC1CC(F)C1)c1cc2cccnc2n1-c1ccc(Cl)c(Cl)c1` (stereo unspecified), the growth is 99%.

In the case of `CCNC(=O)Oc1ccc(/C(=C(/CC)Cc2ccccc2)c2ccc(OCCN3CCCC3)cc2)cc1`, the growth is 89.3%.

Turning to `COc1cc(C2C(C(=O)OCc3ccccc3)=C(C)NC(C)=C2C(=O)OCc2ccccc2)cc(OC)c1OC`, the growth is 36.8%.

As to `CN(Cc1cc(Br)cc(Br)c1O)Cc1cc(Br)cc(Br)c1O`, the growth is 66.5%.

Regarding `Cc1c2cccnc2c(C)c2c1c1cc(CO)ccc1n2C`, the growth was -81.1% (active).

Regarding `S=c1[nH]c(=S)c2c(-c3ccccc3)c(-c3ccccc3)oc2[nH]1`, the growth was 70.9%.

As for `CCC1S/C(=N\N=C(\C)c2cc3cc(Cl)ccc3o2)N(c2ccccc2)C1=O` (stereo unspecified), the growth was 22.2%.

For the compound `CCN(CC)Cc1cc(Nc2ccnc3cc(Cl)ccc23)ccc1O`, the growth is 95.7%.

As for `CCOC(=O)C(Cc1ccc(OC)cc1)C(=O)OCC`, the growth is 54.5%.

As to `CC1(C)CC[C@]2(C(=O)N[C@H](CO)Cc3ccccc3)CC[C@]3(C)C(=CC[C@@H]4[C@@]5(C)CCCNC(C)(C)[C@@H]5CC[C@]43C)[C@@H]2C1`, the growth is 85.1%.

In the case of `CC(C)(C)n1cc(-c2ccnc(NCCNS(=O)(=O)c3ccc(O)cc3)c2)c(-c2cccc(O)c2)n1`, the growth is 88.8%.

Consider `CC1(C)C(N)=Nc2cc(OCCCN3Cc4ccccc4C3)c(OCC3CC3)cc21`, for which the growth was 92%.

Turning to `CCOC(=O)C(=CNc1cnc(Nc2ccc(N3CCOCC3)cc2)nc1Oc1ccc(OC)cc1)C(=O)OCC`, the growth is 42.1%.

With `O=C(Nc1ccccc1O)c1ccc(CNC(=O)c2ccsc2Nc2ccnc(C(F)(F)F)c2)cc1`, the growth was -14.5% (active).

Turning to `CC(=O)ON1CCCC(P(=O)(OCCSC(=O)C(C)(C)C)OCCSC(=O)C(C)(C)C)C1=O` (stereo unspecified), the growth was -8.82% (active).

The test system of the next test is CCRF-CEM leukemia. Described as above. To be noted: 10 µM unless noted.
With `C[n+]1ccc(CCc2c[nH]c3ccccc23)cc1`, the growth is 101%.

`O=C(CI)NC(=O)NC(=O)NCc1ccccc1`: the growth is -23.8% (active).

As for `O=C1/C=C/[C@@H](O)[C@@H]2C[C@@H](O)C[C@H]2/C=C/CCC[C@@H](O)CCO1`, the growth was 116%.

With `CC/C=C\C[C@H](O)C/C=C1/C(=O)C=C[C@@H]1C/C=C\CCCC(=O)O`, the growth was 4.11% (active).

As for `CCCCNC(=O)c1cc([N+](=O)[O-])cc(C2CCCCC2)c1O`, the growth was 36.5%.

For the compound `CC(=C(c1ccc(OCCN2CCCCC2)cc1)c1ccc(OCCN2CCCCC2)cc1)c1ccc(Cl)cc1`, the growth is -71.5% (active).

In the case of `S=C(c1ccc2c(c1)OCO2)N1CCN(c2cccc(Cl)c2)CC1`, the growth was 18.8%.

On to `COc1ccc(/C(C)=C(/c2ccc(OCCCN(C)C)cc2)c2ccc(OC(=O)c3ccccc3)cc2)cc1`, for which the growth is 64.3%.

With `Cc1c(CC(=S)N2CCOCC2)nnn1-c1cccc(C(F)(F)F)c1`, the growth was 103%.

`COc1cccc(/C=C/C(=O)c2cc3c(N)c(C(=O)Nc4cccc5ccccc45)sc3nc2C)c1`: the growth was 7.04% (active).

`COc1cc(OC)c2sc(-c3ccc(-n4cncc4-c4cc(OC)c(OC)c(OC)c4)cc3)nc2c1`: the growth is 56.6%.

For `COC(=O)C(Cc1ccccc1)NC(=O)c1ccc(NC(=O)c2[nH]c(C)c(Cl)c2Cl)c(OC(C)C)c1` (stereo unspecified), the growth is 73.2%.

Consider `O=C(N/N=C\c1cccc([N+](=O)[O-])c1)N/N=C/c1cccc([N+](=O)[O-])c1`, for which the growth is 98.7%.

Turning to `COc1ccccc1N(C(C)=O)C1=C(Cl)C(=O)c2ccccc2C1=O`, the growth was -16.9% (active).

With `COc1cccc(CNc2c3ccccc3nc3ccccc23)c1`, the growth was 30.2%.

`NC1(CO)COC(c2ccccc2)OC1` (stereo unspecified): the growth is 99.4%.

As to `CO[C@H](C(=O)[C@@H](O)[C@@H](C)O)[C@@H]1Cc2cc3cc(O[C@H]4C[C@@H](O[C@H]5C[C@@H](O)[C@H](O)C(C)O5)[C@H](O)C(C)(O)O4)cc(O)c3c(O)c2C(=O)[C@H]1O[C@H]1C[C@@H](O[C@H]2C[C@@H](O[C@H]3C[C@@H](OC)[C@H](O)C(C)O3)[C@@H](O)C(C)O2)[C@H](O)C(C)O1` (stereo partly specified), the growth was 54.5%.

Turning to `N#Cc1c(-c2ccccc2)nc(SCC(O)CN2CCOCC2)nc1N1CCOCC1` (stereo unspecified), the growth was 88%.

For the compound `COc1cc(-c2nc3cc(Cl)c(Cl)cc3[nH]2)ccc1OCC(=O)N=Nc1c(O)[nH]c2ccc(Cl)cc12`, the growth is -31.3% (active).

Take `CNC(=O)c1ccccc1Nc1nc(Nc2cc(OC)c(OC)c(OC)c2)ncc1Br`: the growth is 71.3%.

As to `C=C(C)[C@@H]1CC[C@]2(C(N)=O)CC[C@]3(C)[C@H](CC[C@@H]4[C@@]5(C)CC[C@H](OCCC#N)C(C)(C)[C@@H]5CC[C@]43C)[C@@H]12`, the growth was 78.9%.

Take `N#C/C(=C\C=C\c1ccc(-c2cc(Cl)ccc2Cl)o1)c1nc2ccccc2s1`: the growth is 91.8%.

`COc1ccc(/C=C/C(c2cc(OC)c(OC)c(OC)c2)n2ccnc2)cc1O` (stereo unspecified): the growth is 37.1%.

Consider `Cc1ccc2nc(/C(C#N)=C(/CCCO)NC(Cc3ccccc3)C(=O)OCc3ccccc3)[nH]c(=O)c2c1` (stereo unspecified), for which the growth was 164%.

Regarding `N#C/C(=C\c1ccc(-c2cccc(C(F)(F)F)c2)o1)c1ccccc1`, the growth was 97%.

For `O=C(NC1CC(F)C1)c1cc2cccnc2n1-c1ccc(Cl)c(Cl)c1` (stereo unspecified), the growth was 99.7%.

For the compound `CCNC(=O)Oc1ccc(/C(=C(/CC)Cc2ccccc2)c2ccc(OCCN3CCCC3)cc2)cc1`, the growth is 87.2%.

For `COc1cc(C2C(C(=O)OCc3ccccc3)=C(C)NC(C)=C2C(=O)OCc2ccccc2)cc(OC)c1OC`, the growth is 11.3%.

Take `CN(Cc1cc(Br)cc(Br)c1O)Cc1cc(Br)cc(Br)c1O`: the growth was 18.2%.

Regarding `Cc1c2cccnc2c(C)c2c1c1cc(CO)ccc1n2C`, the growth was 29.9%.

`S=c1[nH]c(=S)c2c(-c3ccccc3)c(-c3ccccc3)oc2[nH]1`: the growth was 114%.

With `CCC1S/C(=N\N=C(\C)c2cc3cc(Cl)ccc3o2)N(c2ccccc2)C1=O` (stereo unspecified), the growth was -53.2% (active).

In the case of `CCN(CC)Cc1cc(Nc2ccnc3cc(Cl)ccc23)ccc1O`, the growth was 88.8%.

In the case of `CCOC(=O)C(Cc1ccc(OC)cc1)C(=O)OCC`, the growth was 14.3%.

On to `CC1(C)CC[C@]2(C(=O)N[C@H](CO)Cc3ccccc3)CC[C@]3(C)C(=CC[C@@H]4[C@@]5(C)CCCNC(C)(C)[C@@H]5CC[C@]43C)[C@@H]2C1`, for which the growth was 41.8%.

With `CC(C)(C)n1cc(-c2ccnc(NCCNS(=O)(=O)c3ccc(O)cc3)c2)c(-c2cccc(O)c2)n1`, the growth was 92.7%.

For `CC1(C)C(N)=Nc2cc(OCCCN3Cc4ccccc4C3)c(OCC3CC3)cc21`, the growth was 19.1%.

Regarding `CCOC(=O)C(=CNc1cnc(Nc2ccc(N3CCOCC3)cc2)nc1Oc1ccc(OC)cc1)C(=O)OCC`, the growth is 37.7%.

For the compound `O=C(Nc1ccccc1O)c1ccc(CNC(=O)c2ccsc2Nc2ccnc(C(F)(F)F)c2)cc1`, the growth was 5.36% (active).

On to `CC(=O)ON1CCCC(P(=O)(OCCSC(=O)C(C)(C)C)OCCSC(=O)C(C)(C)C)C1=O` (stereo unspecified), for which the growth was -6.31% (active).
